The structures appear in SMILES notation. Values joined by “and” are separate entries in the source; they are usually repeats but may differ in a detail not shown here. Identical values can stand only once. About 83,000 compounds went through this panel and 20% of them were active in at least one assay; those are over-represented in the sample as a whole.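 Compound tested at a single concentration for 48 hours in 96-well plates; a percent growth value below 10 was scored as active.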 Active and inactive are the calls of the source.

For the first experiment, the system named is A498 renal. Description: NCI-60 one-dose screen, 48 h (100 = growth as untreated, 0 = no growth, -100 = all killed). As to conditions: 10 µM. The protocol:
Growth inhibition of the A498 human tumor cell line is measured as a screen for anti-cancer activity. Cells are grown in 96 well plates and exposed to the test compound for 48 hours. Compounds are tested at a single concentration, which is 10^-5 M for most compounds. The reported endpoint is percent growth (GI% or GIPRCNT), where numbers from 0 - 100% represent growth inhibition, and numbers from -100% - 0 represent cell death. For example, a value of 40 represents 60% growth inhibition. A value of 0 means no net growth occurred over the course of the experiment. A value of -40 indicates 40% of cells at the beginning of the experiment died by the end of the experiment. A value of -100 means all cells are dead at the end of the experiment.
NCI-60 Human Tumor Cell Lines Screen was performed using the standard one-dose NCI protocol, which is described in more detail at https://dtp.cancer.gov/discovery_development/nci-60/default.htm.
Compounds with GIPRCNT values below 10 were considered active. Activity score was based on GIPRCNT using the following formula: […]
Score is 0 for GIPRCNT values of 100 or above, 50 for GIPRCNT values of 0, and 100 for GIPRCNT values of -100.
Consider `O=C(Nc1cccc(Br)c1)Oc1cccc2cccnc12`, for which the growth is 97.5% (inactive).
As to `CN(C)C(=O)c1ccc(SC(=S)NCc2ccccc2)cc1`, the growth is 114% (inactive).

Still in this experiment, the particulars now being: 10 µM unless noted.
Regarding `Cc1ccc2nc(C[n+]3ccc4ccccc4c3)ccc2c1`, the growth was 81% (inactive).
Still for that read-out and setting: for `CC(C)c1ccc2nc3ccc(C(=O)NCCN4CCN(c5ccccc5)CC4)cn3c(=O)c2c1` the value was 81.8% (inactive).
For the molecule `O=C1N[C@H]2[C@H](CS[C@H]2CCCCC(=O)N(CCP(c2ccccc2)c2ccccc2)CCP(c2ccccc2)c2ccccc2)N1`, the growth is 94.2% (inactive).
Regarding `CC1(C)CC([P+](c2ccccc2)(c2ccccc2)c2ccccc2)=NN1`, the growth is 92% (inactive).
With `Cc1ccc2c(ccc3c[n+]4c5ccccc5ccc4n32)c1`, the growth was 16% (inactive).
As for `N#CSCc1c(Cl)cccc1Cl`, the growth is 85.1% (inactive).
On the same count and under the same terms, next, `CCOC(=O)c1c(C)[nH]c(CO)c1C`: 107% (inactive).
On to `O=C(Nc1cccc(Br)c1)Oc1ccc(Cl)c2cccnc12`, for which the growth was 96.1% [100 µM] (inactive).
On the same count and under the same terms, for `OC(CNc1ccnc2cc(Cl)ccc12)CNc1ccnc2cc(Cl)ccc12` the value was 76.9% (inactive); for `COc1ccccc1OC(=O)Oc1ccccc1OC`, 108% (inactive) and 103% (inactive); for `Cc1cc2nc(CS)[nH]c2cc1C`, 95.7% (inactive).
For `CCOC(=O)/C(=C\c1ccc(-c2ccccc2)cc1)C(C)=O`, the growth is 92.2% (inactive).
On the same count and under the same terms, for `COC(=O)c1nc(=S)[nH]c(C(=O)OC)c1C(=O)c1ccccn1` the value was 145% (inactive); for `CC(C)(C)CC(C)(C)c1ccc(OCCSC(=N)N)cc1`, 60.2% (inactive); for `Nc1nc(N)c2c(ccc3c2ccn3Cc2cccc([N+](=O)[O-])c2)n1`, -89.5% (active).
Same read-out and setting: for `CN(C)c1ccc(N=Nc2cccc3ccccc23)cc1` the value was 85.3% (inactive).
As for `CC1=CC(O)C2CC1C2(C)C` (stereo not given), the growth is 91% (inactive) and 92.7% (inactive).
As to `Cn1c2ccccc2c2nnc(N/N=C/c3ccccn3)nc21`, the growth is 34.5% (inactive).
Consider `CCC(CCCN(CC)CCc1ccccc1)OC(=O)c1cc(OC)c(OC)c(OC)c1` (stereo not given), for which the growth is 60.2% (inactive).
Consider `Nc1ncnc2c1ncn2C1OC(CO)C(O)C1O` (stereo not given), for which the growth is 123% (inactive) and 107% (inactive) and 128% (inactive).
Take `CC1OC(OC2C(OC3CCC4(C)C(CCC5(C)C4CC=C4C6CC(C)(C)CCC6(CO)C(O)CC45C)C3(C)C)OC(C(=O)O)C(OC3OC(COC4OC(CO)C(O)C(O)C4O)C(O)C(O)C3O)C2O)C(O)C(O)C1O` (stereo not given): the growth was -88% (active).
Take `N#CSCC(=O)c1ccc(Cl)cc1`: the growth is 83.7% (inactive).
Still for that read-out and setting: next, `COc1ccccc1/C=C\C(=O)c1ccccc1`: 101% (inactive).
The same measure, in the same setting: next, `CCC(=O)Sc1ccccc1C(=O)Nc1ccc(Cl)cc1`: 36.8% (inactive); `CN(C)c1ccc(C(=C2C=CC(=[N+](C)C)C=C2)c2ccc(N(C)C)cc2)cc1` (tested in a mixture with another compound): -93.2% (active).
Still for that read-out and setting: for `COc1cc(NS(C)(=O)=O)ccc1Nc1c2ccccc2nc2ccccc12` the value was -7.27% [2.5 µM] (active); for `NC1=CC(=O)c2ccccc2C1=O`, 90% (inactive).
For `CNc1ccc2c(c1)c1ccccc1n2C`, the growth is 88.8% (inactive).
For `COC(=O)Nc1nc2ccc(C(=O)c3ccccc3)cc2[nH]1`, the growth is 13.9% (inactive) and 14.6% (inactive) and -12.2% (active).
The same measure, in the same setting: for `CCCCCC(CCCCC)C(=O)O` the value was 103% (inactive).
The same measure, in the same setting: next, `Cc1ccnc2c1ccc1c(C)ccnc12`: 19.5% (inactive); `O=C1OCc2cccc3cccc1c23`: 83.5% (inactive); `CCCCCCCCCCCCCCCC[N+](C)(CCO)Cc1cnc[nH]1` (stereo not given): -5.4% (active).
Same read-out and setting: for `Cc1ccc(C(=Nc2ccccc2)N=P(c2ccccc2)(c2ccccc2)c2ccccc2)cc1` the value was -56.7% (active); for `CN1c2ccccc2C(C)(C)C12C=Cc1cc(O)ccc1O2` (stereo not given), 26% (inactive); for `Oc1c(Br)cc(Cl)cc1C(c1cc(Cl)cc(Br)c1O)C(Cl)(Cl)Cl`, -12.4% (active).

Staying with this experiment, now noted: 100 µM.
Regarding `O=C(Nc1cccc(Br)c1)Oc1cccc2cccnc12`, the growth was 98.6% (inactive).
For the molecule `CN(C)C(=O)c1ccc(SC(=S)NCc2ccccc2)cc1`, the growth was 96.1% (inactive).

(Values after PubChem BioAssay (NCI).)
